Data on 68 molecules can be found in the antibiotic and cytotoxicity screens of Wong et al. (2023).

The structures appear in SMILES notation. In all, about 39,000 compounds went through this assay and about 3,300 (8.5%) were called active. Only a selection was taken, and actives are over-represented in it overall.

This assay has as its system HepG2. As to the kind of experiment: cytotoxicity call (relative viability < 0.9). The conditions noted are these: 10 µM.
As to `C[C@H]1CN([C@@H](C)CO)C(=O)c2cccc(NC(=O)Nc3cccc4ccccc34)c2O[C@H]1CN(C)Cc1ccc(C(=O)Nc2ccccc2N)cc1`, the cytotoxicity call was “active”.
Under `C[C@@H]1CN([C@H](C)CO)C(=O)c2cccc(NC(=O)NC3CCCCC3)c2O[C@H]1CN(C)C(=O)Nc1ccc(C(F)(F)F)cc1` stands “active”; under `CC(C)NC(=O)Nc1ccc2c(c1)C(=O)N([C@@H](C)CO)C[C@H](C)[C@@H](CN(C)Cc1ccc(-c3ccccc3)cc1)O2`, “inactive”; under `C[C@H]1CN([C@@H](C)CO)C(=O)c2cc(NC(=O)Cn3cnnn3)ccc2O[C@@H]1CN(C)S(=O)(=O)c1cn(C)cn1`, “inactive”.
Under `C[C@H]1CN([C@@H](C)CO)C(=O)CCCn2nncc2CO[C@@H]1CN(C)C(=O)CCCN(C)C` stands “inactive”; under `C[C@@H]1CN([C@H](C)CO)C(=O)c2cccc(NC(=O)c3ccncc3)c2O[C@H]1CN(C)Cc1ccncc1`, “inactive”; under `C[C@H]1CN([C@@H](C)CO)C(=O)c2cc(NS(=O)(=O)c3cccs3)ccc2O[C@@H]1CN(C)C(=O)Nc1cccc2ccccc12`, “inactive”.
As to `Cc1cccc(S(=O)(=O)N2C[C@H](O)COC[C@@H]3O[C@@H](CC(=O)NCCCN4CCOCC4)CC[C@H]32)c1`, the cytotoxicity call was “inactive”.
Under `Cc1cccnc1[C@@H](NC(=O)C1CCN(Cc2ccc(Cl)c(Cl)c2)CC1)c1ccc(Cl)cc1` stands “active”.
As for `C[C@@H]1CN([C@H](C)CO)C(=O)c2cc(NC(=O)C3CCCCC3)ccc2O[C@@H](C)CCCCO[C@H]1CN(C)Cc1ccc(C(F)(F)F)cc1`, the entry is “inactive”.
`C[C@H]1CN([C@@H](C)CO)C(=O)c2cc(NC(=O)CCN3CCOCC3)ccc2O[C@H]1CN(C)Cc1ccccc1`: the cytotoxicity call is “inactive”.
Under `C[C@H](N)CCC(=O)NCS(=O)(=O)O` stands “inactive”.
As for `CC(=O)[C@@]12C=CCC[C@@H]1C[C@@H](C(=O)Nc1c(C)cccc1Cl)N2C(=O)c1nc(C)oc1C(F)(F)F`, the entry is “inactive”; as for `COc1ccc(S(=O)(=O)N(C)C[C@H]2Oc3ccc(NC(=O)CCC(F)(F)F)cc3CC(=O)N([C@H](C)CO)C[C@H]2C)cc1`, “inactive”; as for `C[C@@H]1CCCCO[C@H](CN(C)C)[C@H](C)CN([C@H](C)CO)C(=O)c2cc(NC(=O)Nc3ccc(C(F)(F)F)cc3)ccc2O1`, “active”.
In the case of `COc1ccccc1Nc1nc(-c2ccc(Cl)cc2)cs1`, the cytotoxicity call was “inactive”.
Under `C[C@@H]1CN([C@@H](C)CO)S(=O)(=O)c2ccc(C#CC3(O)CCCC3)cc2O[C@H]1CN(C)C(=O)c1ccccc1` stands “inactive”; under `C[C@@H]1CN([C@@H](C)CO)C(=O)c2cccc(NC(=O)c3cnccn3)c2O[C@@H]1CN(C)C(=O)Nc1ccccc1`, “inactive”; under `CCc1ccc(Nc2c3c(nc4ccccc24)CCC3)cc1`, “active”.
Turning to `Cc1ccc(S(=O)(=O)Nc2ccc3c(c2)C(=O)N([C@H](C)CO)C[C@H](C)[C@@H](CN(C)C(=O)Nc2ccc4c(c2)OCO4)OCCCC[C@@H](C)O3)cc1`, the cytotoxicity call is “inactive”.
`Cc1ccc(S(=O)(=O)Nc2ccc3c(c2)CC(=O)N([C@@H](C)CO)C[C@@H](C)[C@@H](CN(C)Cc2ccc(C(F)(F)F)cc2)O3)cc1`: the cytotoxicity call was “active”.
Under `Cc1ccc(Oc2ccccc2)c(NC(=O)c2ccccc2)c1` stands “active”; under `C[C@@H]1CN([C@@H](C)CO)C(=O)c2cccc(NC(=O)CCCCCC(=O)Nc3ccccc3N)c2O[C@H]1CN(C)C(=O)Nc1ccccc1`, “inactive”; under `C=CC[C@H](CC(=O)N(CCO)Cc1ccccc1)C(=O)N[C@H](COC(=O)[C@@H](CC=C)CC(=O)OC(C)(C)C)Cc1c[nH]c2ccccc12`, “inactive”.
As to `Cc1noc(C)c1NC(=O)Nc1ccc2c(c1)C(=O)N([C@H](C)CO)C[C@@H](C)[C@@H](CN(C)Cc1ccc3c(c1)OCO3)OCCCC[C@H](C)O2`, the cytotoxicity call was “inactive”.
As for `Cc1ccc(S(=O)(=O)N(C)C[C@H]2Oc3cc(C#Cc4ccccc4)ccc3S(=O)(=O)N([C@H](C)CO)C[C@H]2C)cc1`, the entry is “inactive”.
Under `CO[C@H]1CN(C)C(=O)c2ccc(NS(=O)(=O)CC(F)(F)F)cc2OC[C@H](C)N(C(=O)c2ccc3c(c2)OCO3)C[C@H]1C` stands “inactive”; under `CCSC1=C(C#N)C(=O)N[C@@H](CO)S1`, “inactive”; under `Cc1noc(C)c1S(=O)(=O)N(C)C[C@@H]1OCCCC[C@H](C)Oc2ccc(NC(=O)Nc3ccc(C(F)(F)F)cc3)cc2C(=O)N([C@H](C)CO)C[C@@H]1C`, “active”.
Consider `C[C@@H]1CCCCO[C@@H](CN(C)Cc2ccc(Cl)c(Cl)c2)[C@H](C)CN([C@@H](C)CO)C(=O)c2cc(NS(=O)(=O)c3ccc(Cl)cc3)ccc2O1`, for which the cytotoxicity call is “active”.
Turning to `COc1cc2ccnc(CCCN)c2cc1OC`, the cytotoxicity call is “inactive”.
For the molecule `COC(=O)C1(C)CCCC2(C)c3ccc(C(C)C)cc3C(=O)CC12` (stereo not drawn), the cytotoxicity call was “inactive”.
As for `COc1ccc(NC(=O)N(C)C[C@@H]2Oc3ccc(NC(=O)C4CC4)cc3CC(=O)N([C@H](C)CO)C[C@H]2C)cc1`, the entry is “inactive”.
Under `COc1ccc(NC(=O)N(C)C[C@H]2Oc3ccc(NC(=O)CCCCCC(=O)Nc4ccccc4N)cc3CC(=O)N([C@H](C)CO)C[C@H]2C)cc1` stands “inactive”; under `C=CC[C@@H](CC(=O)N[C@@H](CO)Cc1ccccc1)C(=O)NCCOC(=O)[C@H](CC=C)CC(=O)OC(C)(C)C`, “inactive”.
Under `CCc1cccc(C(C)C)c1NC(=O)Nc1ccccc1` stands “inactive”; under `COC(=O)c1cnn2c(=O)cc(C)[nH]c12`, “inactive”.
Consider `O=C(/C=C/c1ccc(O)c(O)c1)O[C@H]1[C@H](O)C[C@](O)(C(=O)O)C[C@H]1OC(=O)/C=C/c1ccc(O)c(O)c1`, for which the cytotoxicity call was “inactive”.
`Cc1ccc(S(=O)(=O)N2C[C@H](O)COC[C@H]3O[C@H](CC(=O)NCCCN(C)C)CC[C@@H]32)cc1`: the cytotoxicity call is “inactive”.
In the case of `C[C@@H]1CN([C@H](C)CO)C(=O)c2cc(NC(=O)c3ccccc3)ccc2O[C@@H](C)CCCCO[C@H]1CN(C)S(=O)(=O)c1ccc(F)cc1`, the cytotoxicity call is “active”.
`CC(C)(C)NC(=O)[C@@H]1C[C@@H]2CCCC[C@@H]2CN1C[C@@H](O)[C@H](Cc1ccccc1)NC(=O)[C@H](CC(N)=O)NC(=O)c1ccc2ccccc2n1`: the cytotoxicity call was “inactive”.
Regarding `C[C@@H]1CN([C@@H](C)CO)C(=O)CCCn2cc(nn2)CO[C@H]1CN(C)S(=O)(=O)c1ccccc1C#N`, the cytotoxicity call is “inactive”.
As to `C[C@@H]1CCCCO[C@H](CN(C)C(=O)Nc2ccc(C(F)(F)F)cc2)[C@@H](C)CN([C@H](C)CO)C(=O)c2cc(N(C)C)ccc2O1`, the cytotoxicity call was “inactive”.
As for `C[C@@H]1CCCCO[C@H](CN(C)Cc2ccc(C(F)(F)F)cc2)[C@H](C)CN([C@@H](C)CO)C(=O)c2cc(NC(=O)c3ccccc3)ccc2O1`, the entry is “active”.
As for `C[C@@H]1CN([C@@H](C)CO)C(=O)Cc2cc(NS(=O)(=O)c3ccccc3)ccc2O[C@@H]1CN(C)Cc1ccc(Oc2ccccc2)cc1`, the entry is “active”.
As for `COc1ccc(S(=O)(=O)Nc2ccc3c(c2)C(=O)N([C@@H](C)CO)C[C@H](C)[C@@H](CN(C)Cc2ccc4c(c2)OCO4)OCCCC[C@H](C)O3)cc1`, the entry is “inactive”; as for `C[C@@H]1CCCCO[C@H](CN(C)C(=O)C2CCCCC2)[C@H](C)CN([C@H](C)CO)C(=O)c2cc(NS(=O)(=O)c3ccc(F)cc3)ccc2O1`, “inactive”.
Consider `CC12C=CC(=O)C=C1CCC1C2C(O)CC2(C)C1CCC2(O)C(=O)COC(=O)CCC(=O)O` (stereo not drawn), for which the cytotoxicity call was “inactive”.
Take `O=C(CN1CCOCC1)NCC[C@H]1CC[C@H](NS(=O)(=O)c2ccc(F)cc2)[C@H](CO)O1`: the cytotoxicity call was “inactive”.
Consider `C[C@@H]1CCCCO[C@H](CN(C)C(=O)Nc2cccc3ccccc23)[C@H](C)CN([C@@H](C)CO)C(=O)c2cc(NC(=O)CCC(F)(F)F)ccc2O1`, for which the cytotoxicity call was “inactive”.
Under `COCCOC(=O)N1C(=O)[C@@]2(c3cc(C#CCCO)ccc31)[C@H](C(=O)N1CCc3cc(OC)c(OC)cc3C1)[C@H]1C(=O)O[C@H](c3ccccc3)[C@H](c3ccccc3)N1[C@@H]2c1ccccc1OCCO` stands “active”.
Under `C[C@H](CO)N1C[C@H](C)[C@@H](CN(C)Cc2ccc(-c3ccccc3)cc2)Oc2ccc(NC(=O)Nc3cccc4ccccc34)cc2CC1=O` stands “inactive”; under `CC(=O)OCCn1c(=O)[nH]c(=O)c2nsnc21`, “inactive”; under `COc1ccc(/C=C/CN2CCC(C(=O)N[C@@H](c3ccc(-c4ccccc4)cc3)c3cnccn3)CC2)cc1`, “active”.
Turning to `Cc1noc(C)c1NC(=O)Nc1ccc2c(c1)C(=O)N([C@H](C)CO)C[C@H](C)[C@@H](CN(C)Cc1ccc(Cl)c(Cl)c1)O2`, the cytotoxicity call was “inactive”.
`COc1ccc(S(=O)(=O)N(C)C[C@@H]2Oc3ccc(N(C)C)cc3C(=O)N([C@H](C)CO)C[C@H]2C)cc1`: the cytotoxicity call is “inactive”.
As for `O=c1c(O)c(-c2ccccc2)oc2cccc(O)c12`, the entry is “inactive”; as for `C[C@H](CO)N1C[C@H](C)[C@@H](CN(C)Cc2ccc(-c3ccccc3)cc2)Oc2ccc(NC(=O)C3CCCCC3)cc2C1=O`, “inactive”.
In the case of `Nc1ncnc2c1ncn2[C@@H]1O[C@H](CO)C[C@H]1O`, the cytotoxicity call was “inactive”.
Under `Cc1noc(C)c1S(=O)(=O)Nc1ccc2c(c1)C(=O)N([C@@H](C)CO)C[C@H](C)[C@H](CN(C)Cc1ccc3c(c1)OCO3)O2` stands “inactive”; under `C[C@@H]1CCCCO[C@H](CN(C)C(=O)Nc2ccc(C(F)(F)F)cc2)[C@@H](C)CN([C@H](C)CO)C(=O)c2cc(NS(C)(=O)=O)ccc2O1`, “inactive”; under `Cc1ccc(S(=O)(=O)Nc2ccc3c(c2)C(=O)N([C@H](C)CO)C[C@H](C)[C@@H](CN(C)S(=O)(=O)c2ccc(Cl)cc2)OCCCC[C@@H](C)O3)cc1`, “active”.
Turning to `CN1CCN(C(=O)C[C@H]2CC[C@H]3[C@@H](COC[C@H](O)CN3C(=O)C3CCOCC3)O2)CC1`, the cytotoxicity call was “inactive”.
As to `Cc1cc(O)cc(=O)o1`, the cytotoxicity call was “inactive”.
Under `CC(=O)N[C@@H](CCC(=O)O)C(=O)O` stands “inactive”; under `C[C@H](O)C#Cc1ccc2c(c1)O[C@@H](CN(C)C(=O)CN(C)C)[C@H](C)CN([C@H](C)CO)S2(=O)=O`, “inactive”.
Under `CC(CN)(Cc1ccccc1Cl)C(=O)O` (stereo not drawn) stands “inactive”; under `COc1ccc2c3c(n(c2c1)C)[C@@H](CO)N(C[C@]13CCN(CC1)CC1CCOCC1)C(=O)Cc1ccccn1`, “inactive”.
